Measured values from PubChem BioAssay AID624331 (National Center for Advancing Translational Sciences (NCATS), 2012).
Inconclusive results are not listed. A number with no mark means an inactive call. Active and inactive are the calls of the source. Calls follow the shape of the dose curve; as a rule, active = well fitted activation curve with a large enough effect; inconclusive = small, poorly fitted or top-dose-only effect; inactive = no such curve, though single readings can be large or run the other way.

Assay: qHTS assay for re-activators of p53 using a Luc reporter: Hit Validation with no p53 Expressed; as to activity change, positive = activation: 0% is about no effect
Conditions: p53-null cells, luciferase reporter counter-screen; series mostly up to 46.1 µM; activity change, positive = activation: at the top concentration
In short: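 Counter-screen of primary hits in a cell line not transfected with p53, in Opti-MEM with 10% FBS; compounds at several concentrations (10 mM stock, 1:5; top 46.1 µM in well), 24 h at 37 deg C, 5% CO2. Luminescence read after 10 min with Amplite reagent.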
Potency is read from the fitted curve at half-maximal effect.

SMILES	activity change, positive = activation [%]	Potency
O=C(Nc1ccc2c(c1)OCO2)c1cc(Cl)ccn1	-33	
CCOC(=O)c1[nH]nc(C(=O)c2ccc(Br)cc2)c1O	-4.51	
N#C/C(Cn1c[n+](NC(=O)Nc2ccccc2)cn1)=N/O	62.8	
CCc1nnc(NC(=O)/C=C/c2ccco2)s1	37	
O=C(/C=C/c1ccc([N+](=O)[O-])s1)N1CCCCC1	156	
Cc1cc(C)cc(NC(=O)CSc2nnc(-c3ccccc3C)o2)c1	-19.1	
C/C(=N\NS(=O)(=O)c1ccc(Cl)cc1)c1ccc(NC(=O)c2ccco2)cc1	-9.33	
N=C1C(c2nc3ccccc3s2)=C(O)CN1Cc1ccccc1	-9.16	
O=C(CC1CCCCC1)NCc1ccc(Cl)cc1	0.113	
CCc1ccc(-n2cc(-c3ccc([N+](=O)[O-])cc3)[nH]c2=S)cc1	56.6	
O=c1oc(-c2ccc(O)c(O)c2)cc2cc(O)cc(O)c12	11.6	
CC(C)(C)c1nnc(N/N=C/c2cc(Br)ccc2O)n(N)c1=O	-30.3	
CC(C)CNC(=S)Nc1ccc(Oc2ccccc2)cc1	48.1	
C=CCOc1c(Br)cc(CNCCCN2CCOCC2)cc1OC	-42.5	
CCOc1ccc(NC(=O)c2cnsn2)cc1	-11.8	
C/C(=N\OCC(=O)NC12CC3CC(CC(C3)C1)C2)c1cc2ccccc2o1	-6.81	
Cc1nn2cc(-c3ccc(-c4ccccc4)cc3)nc2s1		731 nM (active)
COc1cc(NC(=O)CN2C(=O)COc3ccc(S(=O)(=O)N4CCCC4)cc32)cc(OC)c1	-13.5	
COc1ccccc1OCCn1nnc2ccccc21	48.1	
O=C(Nn1c(SCc2ccc([N+](=O)[O-])cc2)nc2ccccc2c1=O)c1ccc(F)cc1	24.3	

SMILES	activity change, positive = activation [%]	Potency
CCN1CCN(Cc2ccc(NC(=O)Nc3ccccc3)cc2)CC1	-19.7	
CC(=O)Nc1ccc2oc(-c3ccccc3Br)nc2c1	24	
CN(C)c1ccc(NC(=O)CCCc2ccccc2)cc1	91.2	
CCOc1ccc(S(=O)(=O)c2c(C(=O)c3ccc(C)cc3)cnc3cc4c(cc23)OCCO4)cc1	-4.04	
CC(C)N1CCc2c(sc(NC(=S)NC(=O)c3ccccc3)c2C#N)C1	3.16	
O=C(Nc1ccccc1N1CCCCC1)c1ccc([N+](=O)[O-])o1	6.76	
Nc1nonc1-n1nnc(C(=O)N/N=C/c2ccc(OCc3cccc(Cl)c3)cc2)c1CN1CCCCC1	56.6	
Cc1occc1C(=O)NNC(=S)Nc1ccccc1C(F)(F)F	1.85	
COc1ccc(N2CCN(CC(=O)Nc3ccc(C)cc3)CC2)cc1	-7.99	
O=C1/C(=C/c2ccco2)SC(=S)N1CCC(=O)N1CCCCC1CCO (centres undefined)	149	
Cc1ccc(-c2nnc(SCC(=O)Nc3ccccc3F)o2)cc1	-77.1	
O=C(COC(=O)C12CC3CC(CC(O)(C3)C1)C2)Nc1ccc(Br)cc1F	59.9	
CC(C)N1C(=O)CN(C2CCCCCC2)C(=O)C1c1ccccc1F (centres undefined)	-1.85	
COc1cccc(/C=N/NC(=O)CCc2n[nH]c(=O)[nH]c2=O)c1O	-13.8	
O=C(CCS(=O)(=O)c1ccccc1)Nc1nc2c(s1)CCCC2	-9.13	
CC(=O)c1c(C)[nH]c(C(=O)OCC(=O)c2ccc(C)s2)c1C	-28.2	
O=c1oc(CCO)cc2ccc(C#Cc3ccsc3)cc12	4.75	
CCOC(=O)c1csc(Nc2nc3ccc(F)cc3s2)n1	16.4	
Cc1sc(NC(=O)c2ccc(Cl)s2)c(C(N)=O)c1C	45.4	
